# Measured values from PMC9911399, “Two distinct binding modes provide the RNA-binding protein RbFox with extraordinary sequence specificity”.
# Substitutions are numbered along the chain they refer to; changes in the protein carry UniProt numbers. In all, about 16,000 sequences were measured (“ka relative to ugcaugu”: median about 0.096, highest 2% from about 0.35 on). The full list was thinned out, with the highest values kept by preference.
# T1: RBFOX1 RRM RbFoxmut (Fox-RRM*) (Homo sapiens, UniProt Q9NWB1 109-208, R118D;E147R;N151S;E152T)
# T1 sequence: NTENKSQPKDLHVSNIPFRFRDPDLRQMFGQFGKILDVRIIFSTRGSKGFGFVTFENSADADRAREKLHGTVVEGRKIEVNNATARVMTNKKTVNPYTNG
# B1: CUUCGUG (DNA:RNA)
# RNA: GGGAGACCGGAAUUCAGAUUGUCCCUUCGUGUUAAAUCCCGUCGUAGCCACCA
# DNA 1: CAATCTGAATTCCGGTCTCCC
# DNA 2: TGGTGGCTACGACGGGATT
# B2: CACUUAC (DNA:RNA)
# RNA: B1 RNA with U26A, U27C, C28U, G29U, U30A, G31C
# DNA 1: CAATCTGAATTCCGGTCTCCC
# DNA 2: TGGTGGCTACGACGGGATT
# B3: CGAAUGA (DNA:RNA)
# RNA: B1 RNA with U26G, U27A, C28A, G29U, U30G, G31A
# DNA 1: CAATCTGAATTCCGGTCTCCC
# DNA 2: TGGTGGCTACGACGGGATT
# B4: GAAUUUU (DNA:RNA)
# RNA: B1 RNA with C25G, U26A, U27A, C28U, G29U, G31U
# DNA 1: CAATCTGAATTCCGGTCTCCC
# DNA 2: TGGTGGCTACGACGGGATT
# B5: GAAAUGA (DNA:RNA)
# RNA: GGGAGACCGGAAUUCAGAUUGUCCGAAAUGAUUAAAUCCCGUCGUAGCCACCA
# DNA 1: CAATCTGAATTCCGGTCTCCC
# DNA 2: TGGTGGCTACGACGGGATT
# B6: GACCGAA (DNA:RNA)
# RNA: B5 RNA with A27C, A28C, U29G, G30A
# DNA 1: CAATCTGAATTCCGGTCTCCC
# DNA 2: TGGTGGCTACGACGGGATT
# B7: CGUUAAA (DNA:RNA)
# RNA: B1 RNA with U26G, C28U, G29A, U30A, G31A
# DNA 1: CAATCTGAATTCCGGTCTCCC
# DNA 2: TGGTGGCTACGACGGGATT
# B8: GAAUGAA (DNA:RNA)
# RNA: B5 RNA with A28U, U29G, G30A
# DNA 1: CAATCTGAATTCCGGTCTCCC
# DNA 2: TGGTGGCTACGACGGGATT
# B9: GGAAUGA (DNA:RNA)
# RNA: B5 RNA with A26G
# DNA 1: CAATCTGAATTCCGGTCTCCC
# DNA 2: TGGTGGCTACGACGGGATT
# B10: GAAUUGA (DNA:RNA)
# RNA: B5 RNA with A28U
# DNA 1: CAATCTGAATTCCGGTCTCCC
# DNA 2: TGGTGGCTACGACGGGATT
# B11: GUAAUGA (DNA:RNA)
# RNA: B5 RNA with A26U
# DNA 1: CAATCTGAATTCCGGTCTCCC
# DNA 2: TGGTGGCTACGACGGGATT
# B12: GAUGAUU (DNA:RNA)
# RNA: B1 RNA with C25G, U26A, C28G, G29A, G31U
# DNA 1: CAATCTGAATTCCGGTCTCCC
# DNA 2: TGGTGGCTACGACGGGATT
# B13: GAAUGAU (DNA:RNA)
# RNA: B5 RNA with A28U, U29G, G30A, A31U
# DNA 1: CAATCTGAATTCCGGTCTCCC
# DNA 2: TGGTGGCTACGACGGGATT
# B14: GUCCGAA (DNA:RNA)
# RNA: B1 RNA with C25G, U27C, U30A, G31A
# DNA 1: CAATCTGAATTCCGGTCTCCC
# DNA 2: TGGTGGCTACGACGGGATT
# B15: GACUAAG (DNA:RNA)
# RNA: B5 RNA with A27C, A28U, U29A, G30A, A31G
# DNA 1: CAATCTGAATTCCGGTCTCCC
# DNA 2: TGGTGGCTACGACGGGATT
# B16: CAUAAUU (DNA:RNA)
# RNA: B1 RNA with U26A, C28A, G29A, G31U
# DNA 1: CAATCTGAATTCCGGTCTCCC
# DNA 2: TGGTGGCTACGACGGGATT
# B17: AUCUAGU (DNA:RNA)
# RNA: B1 RNA with C25A, U27C, C28U, G29A, U30G, G31U
# DNA 1: CAATCTGAATTCCGGTCTCCC
# DNA 2: TGGTGGCTACGACGGGATT
# B18: UCGACUC (DNA:RNA)
# RNA: B1 RNA with C25U, U26C, U27G, C28A, G29C, G31C
# DNA 1: CAATCTGAATTCCGGTCTCCC
# DNA 2: TGGTGGCTACGACGGGATT
# B19: UACACUA (DNA:RNA)
# RNA: B5 RNA with G25U, A27C, U29C, G30U
# DNA 1: CAATCTGAATTCCGGTCTCCC
# DNA 2: TGGTGGCTACGACGGGATT
# B20: UCCUGAU (DNA:RNA)
# RNA: B1 RNA with C25U, U26C, U27C, C28U, U30A, G31U
# DNA 1: CAATCTGAATTCCGGTCTCCC
# DNA 2: TGGTGGCTACGACGGGATT
# B21: ACCUCGU (DNA:RNA)
# RNA: B5 RNA with G25A, A26C, A27C, A28U, U29C, A31U
# DNA 1: CAATCTGAATTCCGGTCTCCC
# DNA 2: TGGTGGCTACGACGGGATT
# B22: GAGUAGC (DNA:RNA)
# RNA: B5 RNA with A27G, A28U, U29A, A31C
# DNA 1: CAATCTGAATTCCGGTCTCCC
# DNA 2: TGGTGGCTACGACGGGATT
# B23: GAUUGAC (DNA:RNA)
# RNA: B1 RNA with C25G, U26A, C28U, U30A, G31C
# DNA 1: CAATCTGAATTCCGGTCTCCC
# DNA 2: TGGTGGCTACGACGGGATT
# B24: AGAAUGA (DNA:RNA)
# RNA: B5 RNA with G25A, A26G
# DNA 1: CAATCTGAATTCCGGTCTCCC
# DNA 2: TGGTGGCTACGACGGGATT
# B25: AGAUUGA (DNA:RNA)
# RNA: B5 RNA with G25A, A26G, A28U
# DNA 1: CAATCTGAATTCCGGTCTCCC
# DNA 2: TGGTGGCTACGACGGGATT
# B26: ACCAGAA (DNA:RNA)
# RNA: B5 RNA with G25A, A26C, A27C, U29G, G30A
# DNA 1: CAATCTGAATTCCGGTCTCCC
# DNA 2: TGGTGGCTACGACGGGATT
# B27: GAAUGAC (DNA:RNA)
# RNA: B5 RNA with A28U, U29G, G30A, A31C
# DNA 1: CAATCTGAATTCCGGTCTCCC
# DNA 2: TGGTGGCTACGACGGGATT
# B28: CGAUGAC (DNA:RNA)
# RNA: B1 RNA with U26G, U27A, C28U, U30A, G31C
# DNA 1: CAATCTGAATTCCGGTCTCCC
# DNA 2: TGGTGGCTACGACGGGATT
# B29: UGAAUAU (DNA:RNA)
# RNA: B5 RNA with G25U, A26G, G30A, A31U
# DNA 1: CAATCTGAATTCCGGTCTCCC
# DNA 2: TGGTGGCTACGACGGGATT
# B30: AGAUUAU (DNA:RNA)
# RNA: B5 RNA with G25A, A26G, A28U, G30A, A31U
# DNA 1: CAATCTGAATTCCGGTCTCCC
# DNA 2: TGGTGGCTACGACGGGATT
# B31: AAUCAGU (DNA:RNA)
# RNA: B1 RNA with C25A, U26A, G29A, U30G, G31U
# DNA 1: CAATCTGAATTCCGGTCTCCC
# DNA 2: TGGTGGCTACGACGGGATT
# Molecular target: T1, RBFOX1 RRM RbFoxmut (Fox-RRM*)
# Assay: EMSA; HiTS-Eq, 1 nM pool, 10 min; buffer printed only for the single-RNA assays: 10 mM Tris pH 7.5, 150 mM NaCl, 3.4 mM EDTA, 0.001% NP-40, 30 C
# Settings: tags: His6 N-terminal (pET28a); label: 5' 32P
# Method in brief: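 Purified RbFox RRM, wild type or mutant, was incubated for 10 min in 50 µL with 1 nM of a 5′-radiolabelled RNA pool carrying 7 randomized nucleotides, whose flanks were annealed to DNA oligonucleotides, over a series of increasing protein concentrations. Unbound RNA was resolved on 8% native PAGE, cut out, reverse-transcribed, barcoded by PCR and sequenced on an Illumina HiSeq 2500. Relative association constants were derived from changes in read counts for each RNA species versus the control reaction and normalised to the cognate motif.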
row,Binder,binding signal
1,B1,0.135 KA relative to UGCAUGU
2,B2,0.1 KA relative to UGCAUGU
3,B3,1.04 KA relative to UGCAUGU
4,B4,0.1 KA relative to UGCAUGU
5,B5,0.0974 KA relative to UGCAUGU
6,B6,0.0991 KA relative to UGCAUGU
7,B7,0.107 KA relative to UGCAUGU
8,B8,0.873 KA relative to UGCAUGU
9,B9,0.772 KA relative to UGCAUGU
10,B10,0.129 KA relative to UGCAUGU
11,B11,0.121 KA relative to UGCAUGU
12,B12,0.084 KA relative to UGCAUGU
13,B13,0.641 KA relative to UGCAUGU
14,B14,0.0703 KA relative to UGCAUGU
15,B15,0.101 KA relative to UGCAUGU
16,B16,0.0899 KA relative to UGCAUGU

row,Binder,binding signal
1,B17,0.14 KA relative to UGCAUGU
2,B18,0.0668 KA relative to UGCAUGU
3,B19,0.0954 KA relative to UGCAUGU
4,B20,0.0975 KA relative to UGCAUGU
5,B21,0.106 KA relative to UGCAUGU
6,B22,0.108 KA relative to UGCAUGU
7,B23,0.109 KA relative to UGCAUGU
8,B24,0.646 KA relative to UGCAUGU
9,B25,0.117 KA relative to UGCAUGU
10,B26,0.0963 KA relative to UGCAUGU
11,B27,0.829 KA relative to UGCAUGU
12,B28,0.141 KA relative to UGCAUGU
13,B29,0.0814 KA relative to UGCAUGU
14,B30,0.124 KA relative to UGCAUGU
15,B31,0.0868 KA relative to UGCAUGU
